# Test results: PubChem BioAssay AID2546 (National Center for Advancing Translational Sciences (NCATS), 2010)
# Screen size: about 310,000 compounds; about 11,000 (3.5%) were called active. Not shown: some 8% with an inconclusive outcome. For the sample, actives were picked, then their nearest neighbours and some compounds at random. Values without a mark were called inactive. The call rests on the fitted dose curve; in most records, active means well fitted inhibition curve with a large enough effect; inconclusive means small, poorly fitted or top-dose-only effect, or effect the other way; inactive means flat fitted curve, though single readings scatter.
# Experiment: VP16 counterscreen qHTS for inhibitors of ROR gamma transcriptional activity;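 further: Gal4-VP16 expression switched on by copper sulfate through the metallothionein promoter; nearly all actives have a fitted effect of over 50% in size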
# Conditions: Drosophila S2 Gal4-VP16 UAS-luciferase, luminescence, 20 h; series mostly up to 53.6 µM; activity, negative = inhibition: at the top concentration
# On the % scale 0 is the no-effect control and ±100 the full control effect; potency means the concentration at half of the fitted maximal effect.
Structure (SMILES),"activity, negative = inhibition",Potency
S=c1[nH]c2ccccc2c2ccccc12,–,17.8 µM (active)
COC(C(=O)Nc1ccc(C(C)=O)cc1)c1ccccc1 (stereo not drawn),16.9%,–
Cc1ccc(SCc2c(C(=O)N/N=C/C3CC=CCC3)nnn2-c2nonc2N)cc1 (stereo not drawn),-5.45%,–
CCN1CCN(C2CCCCC2NS(=O)(=O)c2ccc(Cl)cc2)CC1 (stereo not drawn),-10.4%,–
Cn1c(=O)[nH]c(=O)c2c1nc(N1CCN(C(c3ccccc3)c3ccccc3)CC1)n2CCO,-3.53%,–
COc1ccc(-c2nc(-c3ccccc3)no2)c(OC)c1,–,4.47 µM (active)
Cc1cccc(S(=O)(=O)N2CN(CC3CCCO3)c3nc4ccccc4nc32)c1 (stereo not drawn),5.1%,–
Cc1cccc(C)c1NC(=O)C(c1ccccc1)N1CC(=O)Nc2ccccc21 (stereo not drawn),1.67%,–
C/C(=N\NC(=O)C(N)=O)c1ccc2c(c1)OCCO2,-20.3%,–
COc1ccc(/C=N/Nc2cc(N3CCOCC3)nc(C)n2)c(OC)c1,-24.3%,–
CC(C)(C)NS(=O)(=O)c1ccc(NC(=O)C2CCCO2)cc1 (stereo not drawn),-3.37%,–
O=C1CC(Sc2ncn[nH]2)C(=O)N1c1ccccc1 (stereo not drawn),1.14%,–
Cc1cc(C)c2c(n1)nn1c(-n3ccnc3)cc(C)nc21,–,15.8 µM (active)
COc1cc(CN2CCCC(C(=O)c3ccc(SC)cc3)C2)cc(Cl)c1O (stereo not drawn),-0.743%,–
CC(C)CC(=O)N1CCN(Cc2cccc(Cl)c2)CC1,-11.5%,–
O=C(Cc1cccc2ccccc12)NCCC1=CCCCC1,-1.54%,–
Cc1ccc(NC(=O)C/C(N)=N/O)cc1Cl,-2.54%,–
Cn1c(SCC(=O)N2CCCC2)nnc1-c1cccs1,-10.6%,–
COc1ccc(CC(=O)N2N=C(C)CC2(O)C(F)(F)F)cc1 (stereo not drawn),–,8.91 µM (active)
CC(C)Cc1nnc(NC(=O)CN2C(=O)NC3(CCCCC3)C2=O)s1,-2.73%,–
CCc1nc(NCCO)c(C#N)c2c1CCCC2,-4.3%,–
CN(NS(=O)(=O)c1cccs1)c1ncc(C(F)(F)F)cc1Cl,–,5.01 µM (active)
COc1ccccc1-c1n[nH]c2c1[C@H](C)CC[C@H]2C(C)C,–,12.6 µM (active)
NC(=O)c1c(NC(=O)c2ccccc2)sc2c1CCCC2,2.02%,–
Cc1c(Cl)cccc1NC(=S)N(Cc1ccccc1)Cc1cccnc1,-4.7%,–
CC(=O)Nc1ccc(S(=O)(=O)N2N=NC3C2C2CC4C3(CN(C(=O)OC(C)(C)C)S4(=O)=O)O2)cc1 (stereo not drawn),2.47%,–
Cc1cccc(OCCC(=O)Nc2ccccc2C(N)=O)c1,1.04%,–

Structure (SMILES),"activity, negative = inhibition",Potency
c1c2c(cc3sc(N4CCCCC4)nc13)OCCO2,–,1.26 µM (active)
Cc1c2cnn(CC(=O)NCCCN3CC(C)CC(C)C3)c(=O)c2c(C)n1Cc1ccc(Cl)cc1 (stereo not drawn),-1.41%,–
COc1nc(-c2ccc(Cl)cc2)ccc1-c1noc(-c2cccs2)n1,-2.8%,–
C=CCn1c(CCc2ccc(OC(C)C)cc2)n[nH]c1=S,-0.265%,–
CCOc1ccc(C(C(=O)NC2CCCC2)N(C(=O)c2snc(C(N)=O)c2N)C2CCCC2)cc1 (stereo not drawn),13.5%,–
Cc1nc(=O)c(-c2ccccc2)c(C)n1-c1ccc(Br)cc1,-1.26%,–
COc1ccc(N(CC(=O)NCc2ccc(F)cc2)C(=O)CCC(=O)Nc2nccs2)cc1,1.53%,–
CC(=O)N1CCCc2cc(S(=O)(=O)N3CCCC(C(=O)N4CCN(c5cccc(Cl)c5)CC4)C3)ccc21 (stereo not drawn),–,3.98 µM (active)
Cc1[nH]n(-c2ccccc2)c(=O)c1N=Nc1ccccc1C(=O)N1CCCCC1,3.52%,–
Cc1[nH]n(-c2ccccc2)c(=O)c1/C=N/NC(=O)c1ccoc1C,–,1 µM (active)
Cc1cc(Oc2ccc(Cl)cc2)nc(SCC(=O)c2ccccc2)n1,-26%,–
Nc1nonc1-n1nnc(C(=O)N/N=C/c2c[nH]c3ccccc23)c1-c1ccccc1,2.56%,–
Cc1cccn2c(=O)c3cc(C(=O)NCCN4CCOCC4)c(=N)n(Cc4cccnc4)c3nc12,-1.41%,–
COc1cc(SC)ccc1C(=O)NCCOc1ccccc1Cl,4.25%,–
N#Cc1ccccc1NC(=O)c1ccc2c(c1)OCO2,22.4%,–
Cc1ccc(S(=O)(=O)N2CCN=C2SCc2c(F)cccc2Cl)cc1,3.35%,–
Cc1ccc(NC(=O)c2c(NC(=O)CCC(=O)O)sc3c2CCCCC3)cc1,7.16%,–
COc1ccc(CC(=O)N/N=C/c2cc([N+](=O)[O-])cc(Br)c2O)cc1,–,3.16 µM (active)
Cc1cc(SCC(=O)c2ccccc2)nc(SCC(=O)c2ccccc2)n1,-16.5%,–
COc1ccc(C(=O)O/N=C(\N)Cc2ccc(Cl)cc2Cl)cc1OC,–,7.08 µM (active)
COc1cccc(CN(C)CC(O)COC(c2ccccc2)c2ccccc2C)c1 (stereo not drawn),-7.19%,–
Cc1ccc2nc(SCC(=O)NC3CCCC3)[nH]c2c1,4.32%,–
O=C(CNC(=O)C1COc2ccccc2O1)N/N=C/c1cc(Br)c(O)c(Br)c1 (stereo not drawn),-0.0094%,–
C/C(=N/NC(=S)Nc1ccccc1)c1ccc2c(c1)OCO2,–,4.47 µM (active)
Cc1ccc(C(=O)Nc2nnc(-c3cccs3)s2)cc1C,19.6%,–
O=C(COc1ccc(Cl)cc1)Nc1ccc2c(c1)OCO2,-6.13%,–
